# ELG1 genotox: genotoxicity induction in ELG1-luciferase HEK293T cells; HEK293T ELG1-luciferase reporter, luminescence, 16 h; Potency, µM (doses to about 46 µM), for inactives: top-dose activity change, positive = activation, usual class: activators; actives 1.3% (n = 330,000); AID 504466; also: % of control where 0% means no effect; nearly all actives have a fitted effect of over 60% in size
#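 ELG1-luciferase HEK293T cells, 2,000/well; compound pinned in; 16 hr, 37 °C, 5% CO2; ONE-Glo, 30 min RT; luminescence on CCD imager.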
# SMN2 splice up: SMN2 splice variant enhancement. HEK293 SMN2-luciferase splicing reporter, luminescence, 30-36 h. Potency, µM (highest dose often 46.1 µM), for inactives: at the top dose activity change, positive = activation, actives largely listed as activators. actives 2.8% (n = 210,000). AID 1458; also: % of control where 0% means no effect; nearly all actives have a fitted effect of over 55% in size
#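 HEK293 cells carry an SMN2 minigene-luciferase reporter in which exon 7 inclusion puts luciferase in frame. Cells were seeded at 2000 cells/well, attached for 10-12 hours, then exposed to compounds for 30-36 hours at 37C before ONE-Glo luminescence.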
# NPC1 promoter act: activators of NPC1 promoter; Huh7 NPC1 promoter luciferase reporter, 24 h; Potency, µM (series often up to 9.22 µM), inactives show at the top dose activation, actives largely listed as activators; actives 2.4% (n = 320,000); also: % of control where 0% means no effect; nearly all actives have a fitted effect of over 60% in size
#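 Readout is luciferase luminescence, reflecting NPC1 promoter activation in stably transfected Huh7 cells after 24 h compound exposure at 37 °C in reduced-serum medium with 10% FBS.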
# Rab9 promoter act: Rab9 promoter activation; actives 2.8% (n = 320,000); Potency, µM (titrated, usually from 9.22 µM), inactives show at the top dose activation, negative = inhibition, actives largely listed as activators; Huh7 Rab9 promoter-luciferase reporter, luminescence, 24 h; AID 485297; also: % of control where 0% means no effect; nearly all actives have a fitted effect of over 60% in size
#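 Steps: seed 1500 Huh7 Rab9-luc cells per well, rest 2 h at 37 °C; add compound in DMSO; incubate 24 h; add luciferase reagent, 10 min ambient; read luminescence.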
# FLuc modulator: inhibits or activates purified firefly luciferase, miR-21 counter-screen; purified FLuc, Km substrates, luminescence inhibition; Potency, µM (highest dose often 57.5 µM), for the others: top-dose activity change, negative = inhibition, hits mostly inhibitors; actives 6.9% (n = 360,000); AID 588342;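 also: plate controls were vehicle for no effect and reference inhibitor for full effect; nearly all actives have a fitted effect of over 55% in size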
# Target sequence (P08659 whole entry, looked up): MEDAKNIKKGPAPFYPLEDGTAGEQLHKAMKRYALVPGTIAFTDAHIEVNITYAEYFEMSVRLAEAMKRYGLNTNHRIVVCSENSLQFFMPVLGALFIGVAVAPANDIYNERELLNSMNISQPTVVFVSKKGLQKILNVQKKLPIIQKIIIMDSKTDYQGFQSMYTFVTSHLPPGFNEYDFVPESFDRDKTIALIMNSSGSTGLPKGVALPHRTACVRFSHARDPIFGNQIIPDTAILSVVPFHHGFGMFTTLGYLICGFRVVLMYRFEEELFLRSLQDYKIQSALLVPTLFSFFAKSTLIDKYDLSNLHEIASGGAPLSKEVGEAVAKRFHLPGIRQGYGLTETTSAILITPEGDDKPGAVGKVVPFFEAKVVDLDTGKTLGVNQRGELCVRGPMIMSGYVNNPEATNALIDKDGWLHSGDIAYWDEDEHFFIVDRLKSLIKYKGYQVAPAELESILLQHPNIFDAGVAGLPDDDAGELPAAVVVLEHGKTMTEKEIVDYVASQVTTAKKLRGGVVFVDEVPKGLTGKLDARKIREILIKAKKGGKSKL
#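 Biochemical qHTS of compounds, final roughly 60 µM downward over six points, against 10 nM purified firefly luciferase using Km concentrations of substrates (10 uM D-luciferin, 10 uM ATP) in Tris acetate pH 7.5 buffer; luminescence output.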
# KinaseGlo FLuc: Kinase-Glo luciferase inhibition (counter-screen); actives 0.28% (n = 200,000); Potency, µM (series often up to 38.3 µM), inactives show at the top dose activity change, negative = inhibition, hits mostly inhibitors; Kinase-Glo luciferase, ATP luminescence, 8 min; AID 1379; Q27757; also: % is scaled to controls: 0 for no effect and ±100 for the full control effect; nearly all actives have a fitted effect of over 60% in size
#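 Substrate mix (final 50 mM imidazole pH 7.2, 50 mM KCl, 7 mM MgCl2, 10 uM ATP, 0.01% Tween 20, 0.05% BSA) plus pin-tool compound, then Kinase-Glo detection mix; 8 min ambient, luminescence read.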
# Numbers without * were called inactive; ? = inconclusive; . = no result given; [ ] = remark or other dose. Only some compounds are listed: those with a hit (about 7.5% of all), similar ones and a draw of the others. Calls follow the shape of the dose curve; as a rule, active = well fitted curve in the direction sought with a large enough effect; inconclusive = small, poorly fitted or top-dose-only effect, or another doubt; inactive = no such curve, though single readings can be large; an effect the other way counts as inactive or inconclusive. Potency is read from the fitted curve at half-maximal effect.
SMILES,ELG1 genotox,SMN2 splice up,NPC1 promoter act,Rab9 promoter act,FLuc modulator,KinaseGlo FLuc
CN(CC1CCCCO1)C(=O)c1cc(COc2ccc(F)cc2Cl)on1 (configuration not stated),-1.6%,.,?,2.82µM*,?,.
COc1ccc(C(=O)NCC(=O)n2nc(C)cc2C)cc1OC,0.8%,-1.3%,-2.1%,1.7%,-1.7%[2.3 µM],2.9%
CN(CC1CCCN(CCc2ccccc2F)C1)C(=O)c1ccoc1 (configuration not stated),-0.7%,.,-4.0%,-2.2%,4.3%,.
O=C(O)c1cnc(-c2ccccc2)nc1C(F)(F)F,-0.4%,6.6%,-1.5%,1.3%,-16.2%,0.5%
COc1cc(OC)c2c(=O)cc(-c3ccccc3)oc2c1,23.1µM*,.,?,?,5.36µM*,.
N#C/C(=C\c1ccc(C#N)cc1)C(=O)c1ccccc1,6.2%,.,5.3%,-1.8%,?,.
Cc1ccc(C(=O)/C=C/NNC(=O)c2ccccc2O)cc1,-4.9%,.,10.1%,6.6%,26.9µM*,.
O=C(CC1=NCCNC(c2ccccc2)C1)c1ccccc1O (configuration not stated),9.4%,11.2µM*,16.5%,?,0.1%,10.5%
O=C(O)CCCn1c(O)c(C=C2N=c3ccccc3=N2)sc1=S,10.7%,.,-9.8%,-5.1%,6.01µM*,.
Cc1cc(C)cc(NC(=O)Nc2ccc(NC(=O)c3ccccc3O)cc2)c1,5.9%,.,3.6%,-4.2%,-3.9%,.
Cc1cc(-n2c(SCC(=O)NCc3ccccc3)nc3ccsc3c2=O)ccc1Cl,.,.,.,.,-11.1%,.
COc1ccc(C(=O)CCC(=O)Nc2cccnc2)cc1,-0.9%,3.0%,0.2%,-4.6%,3.2%,-2.8%
O=C(CCc1ccccc1)c1ccc2c(c1)OCCCO2,4.11µM*,?,3.16µM*,0.631µM*,4.26µM*,-3.8%
O=C(O)/C=C/C(=O)Nc1ccc(Cl)c(C(=O)O)c1,3.0%,.,10.4%,-1.0%,-7.7%,.
Cc1csc(Nc2ccc(Cl)cc2)n1,?,?,?,?,12µM*,2.4%
COc1ccc(NC(=O)CCCc2ccc(OC)c(C)c2)cc1,-3.5%,.,3.4%,8.8%,-8.6%,.
COc1cc(/C=N/NC(=O)CSc2nc3ccccc3n2C)cc(OC)c1OC,-1.4%,15.2%,-0.5%,-3.5%,-11.7%,1.6%
CN1C(=O)/C(=C\c2ccco2)N=C1c1ccc(Cl)cc1Cl,4.2%,.,-2.3%,-2.3%,16.9µM*,.
Cc1cc(NC(=O)c2ccc(Cl)cc2)cc(C)c1OCC(=O)N1CCOCC1,9.5%,.,3.16µM*,?,1.69µM*,.
Oc1ccc(/C=N/Nc2nc(-c3cccnc3)nc3ccccc23)c(O)c1,-2.8%,.,-0.6%,4.1%,4.78µM*,.
COc1c(OC(C)=O)ccc(/C=C/c2ccc3cccc(OC)c3n2)c1[N+](=O)[O-],6.1%,22.9%,21.8%,21.5%,12µM*,5.8%
O[C@H](C[C@@H]1CCCCN1)c1ccc2c(c1)oc1ccccc12,.,-0.7%[9.22 µM],.,.,.,-4.1%[7.66 µM]
Cn1c(CCNC(=O)c2ccccc2)nc2cc(NC(=O)c3ccco3)ccc21,?,26.6%,20.8%,27.5%,?,-1.6%
C=C1C[C@]23CC[C@H]4C(CO)(CO)C[C@@H](O)C[C@@]4(C)[C@@H]2CC[C@H]1C3,.,-27.2%,.,.,.,2.2%
Cc1ccc(NC(=O)CCC(=O)NNC(=O)Nc2cccc(Cl)c2)c(C)c1,0.2%,.,1.5%,-0.7%,-0.8%,.
SMILES,ELG1 genotox,SMN2 splice up,NPC1 promoter act,Rab9 promoter act,FLuc modulator,KinaseGlo FLuc
O=C(N/N=C/c1ccc([N+](=O)[O-])o1)c1ccc(NS(=O)(=O)c2cccs2)cc1,-11.1%,.,-1.8%,1.6%,?,.
O=C(c1cc2cc(Cl)ccc2oc1=O)N1CCOCC1,1.0%,10.6%,-3.2%,-0.2%,0.1%,0.6%
CN1N=C2c3ccccc3CCC2C1c1ccc(C(F)(F)F)cc1 (configuration not stated),0.3%,.,26.3%,24.4%,?,.
CCOC(=O)c1cccc(NC(=O)Cn2ncc3c4ccccc4n(Cc4ccccc4)c3c2=O)c1,.,12.1%,.,.,-1.8%,.
CCOC(=O)c1sc(NC(=S)NC(=O)c2ccco2)nc1C,11.3%,?,16.5%,18.9%,?,-1.7%
COc1cc(CO)ccc1OCC(=O)N1CCc2ccccc21,15.1%,.,15.7%,25.5%,-6.5%,.
CCOC(=O)Cc1csc(NC(=O)c2cc(C)c(C)s2)n1,0.4%,.,?,23.3%,8.49µM*,.
CCC(OC(C)=O)c1cc2c(cc1[N+](=O)[O-])OCCO2 (configuration not stated),-1.8%,.,-2.1%,-2.7%,-1.6%,0.6%
Cc1cccc(NC(=O)Nc2cccc(C#N)c2)n1,14.4%,15.8µM*,?,?,?,-6.1%
COc1ccc(/C=N/Nc2nc(-c3cccnc3)nc3ccccc23)cc1OC,3.5%,.,4.9%,6.9%,2.13µM*,.
COC(=O)c1sccc1NC(=O)Nc1cccc(C)c1C,2.2%,.,1.4%,2.9%,-18.5%,.
Cc1cc(C(=O)COC(=O)c2cnccn2)c(C)n1-c1ccc(Br)cc1,-1.5%,.,.,.,.,.
Cc1ccc(NC(=O)c2c(O)c3ccccc3n(C)c2=O)nc1,14.7%,?,3.55µM*,11.8%,?,-3.4%
Cn1cc(S(=O)(=O)c2ccc(Cl)cc2)c(=O)c2cc(F)c(N3CCOCC3)cc21,.,.,.,.,0.1%,.
Cc1ccc(OCc2nc(-c3cccs3)no2)c([N+](=O)[O-])c1,?,2.82µM*,0.398µM*,0.251µM*,0.757µM*,-8.6%
O=C(CN1C(=O)c2ccccc2S1(=O)=O)Nc1ncc(Cl)cc1Cl,3.7%,.,.,.,.,.
O=[N+]([O-])c1ccc(F)cc1OCc1nc(-c2cccs2)no1,?,15.8µM*,23.2%,?,9.53µM*,-1.3%
Cc1c(C(=O)NCc2ccccn2)oc2ccccc12,14.6µM*,?,?,?,?,-2.7%
O=[N+]([O-])c1ccc(NCCO)c(OCCO)c1,.,9.9%,.,.,.,.
c1ccc(-c2cc(-c3ccccc3)n3ncnc3n2)cc1,2.8%,-31.1%,-0.6%,-8.7%,0.3%,10.1%
COc1ccc(N2CCN(C(=O)CCCOc3cc(=O)n(C)c4ccccc34)CC2)cc1,-0.4%,-8.2%,-1.4%,1.7%,3.0%,-2.9%
O=C(Nc1ccccc1)c1ccc(-c2ccccc2C(F)(F)F)o1,16.1%,15.6%,20.7%,19.3%,16.9µM*,-1.3%
CCC(=O)NCCc1nc2cc(NC(=O)c3ccco3)ccc2n1C,?,.,?,?,16.9µM*,.
CC(=O)Nc1ccccc1C(=O)C(=O)Nc1ccc(C)c(F)c1,?,6.31µM*,3.55µM*,1.78µM*,?,-3.2%
O=C(NC(=S)N1CCCCC1)c1csc([N+](=O)[O-])c1,1.1%,.,1.0%,-3.1%,2.3%,.

# Screens (PubChem)
